Among all 420,000 compounds or so, about 64,000 (15%) were called active. Roughly 27% stayed inconclusive and do not appear here. Calls follow the shape of the dose curve; as a rule, active = well fitted inhibition curve with a large enough effect; inconclusive = small, poorly fitted or top-dose-only effect; inactive = flat fitted curve, though single readings scatter. A selection follows. Entries that show only a call come without a potency.
Potency is read from the fitted curve at half-maximal effect.

The nature of the assay: qHTS for Inhibitors of human tyrosyl-DNA phosphodiesterase 1 (TDP1): qHTS in cells in absence of CPT. Also: nearly all actives have a fitted effect of over 55% in size. To be noted: DT40 Tdp1-/- hTDP1 cells, no CPT, ATP luminescence, 48 h; activity change, negative = growth inhibition: at 46.2 µM (top of the series). The method in brief: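 Camptothecin absent (DMSO only). Human TDP1-complemented DT40 knockout cells, 400 cells/well, 37 °C for minimum 48 hr; ATP measured via CellTiter-Glo, 30 min dark incubation, luminescence.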
A general note: In qHTS, concentration-response curves come from the screen itself.
As to `CCn1c(SCc2cccc(C(=O)O)c2)nnc1-c1ccc(Cl)cc1`, the Potency result is “inactive”.

Take `Cc1ccc(C(=O)Nc2ncccc2C)cc1S(=O)(=O)N1CCOCC1`: the Potency entry was “inactive”.

As for `O=C(CC(c1cccs1)N1Cc2ccccc2C1=O)Nc1ccc(F)cc1F` (stereo not drawn), the Potency was 16.4 µM (active).

Turning to `CCCCNC(=O)c1ccc(-n2c(=S)[nH]c3ccccc3c2=O)cc1`, the Potency result was “inactive”.

Regarding `O=C(/C=C/[C@H]1O[C@@H](n2ccc(=O)[nH]c2=O)[C@H](O)[C@@H]1O)NCc1ccccn1`, the Potency entry was “inactive”.

Consider `COc1ccc(S(=O)(=O)N(CC(=O)N/N=C/c2ccc(C(=O)O)cc2)Cc2ccccc2)cc1OC`, for which the Potency result was “inactive”.

`Cc1ccc(CN(CC(=O)NC2CCCCC2)C(=O)c2csnn2)cc1`: the Potency entry is “inactive”.

Turning to `COP1(=O)C[C@@H](O)[C@@H](O)[C@@H](COCc2ccccc2)O1` (stereo partly drawn), the Potency result is “inactive”.

Turning to `O=C(CSc1ncc(CO)n1Cc1ccc(F)cc1)NCc1ccco1`, the Potency entry was “inactive”.

On to `NC(=O)COc1ccc(/C=N/NC(=O)C2CCCN2S(=O)(=O)c2ccc(Cl)cc2)cc1` (stereo not drawn), for which the Potency result was “inactive”.

For the compound `Cn1c2ccccc2c2cc(/C=C(\NC(=O)c3ccccc3)C(=O)NCC(=O)O)ccc21`, the Potency entry was “inactive”.

As to `CCOC(=O)c1ccccc1NC(=S)N1CCC(C(N)=O)CC1`, the Potency entry is “inactive”.

Take `CCCc1cc(=O)oc2c(C)c(OCC(=O)N3CCC(C(=O)O)CC3)ccc12`: the Potency entry was “inactive”.

Turning to `O=C(NCc1ccco1)c1nn2cccnc2c1Cl`, the Potency entry is “inactive”.

On to `C=CCOc1c(CNn2cn[nH]c2=S)cccc1OC`, for which the Potency entry was “inactive”.

With `CCn1nc(C(=O)OCC(=O)N2c3ccccc3CC2C)c2ccccc2c1=O` (stereo not drawn), the Potency result was “inactive”.

For the compound `Cc1ccccc1-c1nc(NC(C)C)nc2cc(-c3ccccc3)sc12`, the Potency was 20.6 µM (active).

For the compound `CN1CCCC1CCO[C@@](C)(c1ccccc1)c1ccc(Cl)cc1` (stereo partly drawn), the Potency is 14.6 µM (active).

With `O=C(NCC1CCC(C(=O)O)CC1)OCc1ccccc1` (stereo not drawn), the Potency result is “inactive”.

Take `O=C(C(Cl)Cl)N1CCN(c2ccccn2)CC1`: the Potency entry is “inactive”.

For `CC(C)(C)c1ccc(/C=C2\Oc3c(ccc(O)c3CN3CCN(CCO)CC3)C2=O)cc1`, the Potency entry is “inactive”.

Consider `COc1cccc(C(=O)Nc2c3c(nn2-c2cccc(C)c2C)CS(=O)(=O)C3)c1OC`, for which the Potency was 15.8 µM (active).

With `COCCn1c(=O)c(-c2cc(F)cc(F)c2)nc2cncnc21`, the Potency entry is “inactive”.

Consider `COc1cc(OC)c2c(-c3cccc(-c4cccc(N)c4)c3)cc(=O)oc2c1`, for which the Potency was 4.61 µM (active).

As to `COC(=O)c1ccc(C)c(NC(=O)Cn2c(C)csc2=O)c1`, the Potency result was “inactive”.

In the case of `CCCCn1c(=S)[nH]c2ncccc2c1=O`, the Potency entry was “inactive”.

`O=C1CCC(Cc2ccccc2)N1` (stereo not drawn): the Potency entry is “inactive”.

Regarding `COc1c(C)cc(C(=O)C2CCCN(S(=O)(=O)c3c(C)noc3C)C2)cc1C` (stereo not drawn), the Potency is 16.4 µM (active).

Regarding `O=c1oc(/C=C/c2ccccc2)nc2ccccc12`, the Potency entry is “inactive”.

Take `COC(=O)c1c(C(=O)OC)c2n(c1C)CCS2`: the Potency entry was “inactive”.

`OC(COc1ccc(CN2CCSCC2)cc1)CN1CCCCC1` (stereo not drawn): the Potency entry was “inactive”.

Take `CCSc1ccccc1C(=O)Nc1ccc2c(c1)OCO2`: the Potency result is “inactive”.

Take `O=C(N/N=C/c1ccccc1O)/C(=C/c1ccccc1)CCO`: the Potency was 5.17 µM (active).

Consider `Fc1ccccc1/C=N/n1c(-c2cccnc2)n[nH]c1=S`, for which the Potency entry was “inactive”.

Consider `CCOC(=O)C=Cc1ccc(C(=O)OCC)[nH]1`, for which the Potency is 8.2 µM (active).

For the compound `CCOC(=O)c1cc(OC(=O)c2ccccc2Cl)n(-c2ccccc2)n1`, the Potency result was “inactive”.

For the compound `C[C@H](CO)N1C[C@H](C)[C@@H](CN(C)C(=O)c2cccc(F)c2)Oc2cc(-c3cncnc3)ccc2S1(=O)=O`, the Potency entry is “inactive”.

Take `O=C(O)c1ccccc1-c1ccccc1C(=O)Nc1nccs1`: the Potency result was “inactive”.

Take `COc1ccc(CNC(=O)c2ccc3c(c2)nc2n3CCOC2)c(OC)c1`: the Potency entry is “inactive”.

With `Cc1ccccc1N1CC(C(=O)Nc2ccc3c(c2)OCO3)CC1=O` (stereo not drawn), the Potency entry is “inactive”.

On to `CN(C)Cc1c(C(=O)N/N=C/c2ccccc2OCc2ccc(F)cc2)nnn1-c1nonc1N`, for which the Potency entry was “inactive”.

In the case of `Cc1cccc(OCCC(=O)Nc2ccccc2C(N)=O)c1`, the Potency is 11.6 µM (active).

Turning to `O=C(Cn1nnc(-c2ccccc2)n1)N/N=C/c1ccc(-c2ccc(Cl)cc2)o1`, the Potency entry is “inactive”.

`NC(=O)c1nsc(C(=O)N(CCCN2CCOCC2)C(C(=O)NC2CCCCC2)c2ccc(Cl)cc2)c1N` (stereo not drawn): the Potency result is “inactive”.

For the compound `Cc1ccc(C(=O)NCCc2nnc(SCC(=O)Nc3cccc(C(=O)O)c3)n2C)cc1`, the Potency result was “inactive”.

Turning to `COc1ccccc1NC(=O)CSc1nnc(C)n1CC1CCCO1` (stereo not drawn), the Potency entry is “inactive”.

Consider `CCOC(=O)c1c(N)sc2c1CCCC2=O`, for which the Potency result was “inactive”.

As for `CC(=O)c1ccc[n+](C(C)CCC(C)[n+]2cccc(C(C)=O)c2)c1` (stereo not drawn), the Potency entry was “inactive”.

Regarding `O=S(O)CNc1ccc(S(=O)(=O)c2ccc(NCS(=O)O)cc2)cc1`, the Potency entry was “inactive”.

On to `CCN1CCN(CCCNC(=O)c2ccc3c(c2)sc2nc(-c4ccc(OC)cc4)cn23)CC1`, for which the Potency is 1.3 µM (active).

On to `N#Cc1ccc(-c2ccc3nccn3c2)cc1`, for which the Potency entry was “inactive”.

`CCOc1ccc(C2=CC(c3ccccc3)n3ncnc3N2)cc1` (stereo not drawn): the Potency result was “inactive”.

For the compound `Cc1ccc(CNC(=O)c2c(-c3ccccc3)noc2C)cc1`, the Potency entry was “inactive”.

Consider `CC1(C)C2CC[C@]3(C)C(CC=C4[C@@H]5C[C@@](C)(CO)CC[C@]5(C(=O)O)CC[C@]43C)[C@@]2(C)CC[C@@H]1O` (stereo partly drawn), for which the Potency result is “inactive”.

As for `CCNC(=S)N1CCN(C(=O)c2ccco2)CC1`, the Potency entry was “inactive”.

On to `Cc1ccc(C(=O)NNC(=O)C(C)Oc2ccc3ccccc3c2)o1` (stereo not drawn), for which the Potency result was “inactive”.

In the case of `O=C(Nc1ccc([N+](=O)[O-])cc1)OCCc1ccccn1`, the Potency result was “inactive”.

As for `CCOc1ccc(C2C(C(=O)Nc3ccc(Cl)cc3)=C(C)Nc3nc(C(F)(F)F)nn32)cc1` (stereo not drawn), the Potency is 14.6 µM (active).

`COc1ccc(C2/C(=C(/O)c3ccc(OC(C)C)cc3)C(=O)C(=O)N2CCCN2CCOCC2)cc1` (stereo not drawn): the Potency result is “inactive”.

For `CCOC(=O)c1ccc2[nH]c(C)c(CN3CCN(C)CC3)c(=O)c2c1`, the Potency entry was “inactive”.

Consider `COc1ccc(C(=O)OCC(=O)Nc2ccc3[nH]c(=O)[nH]c3c2)c(OC)c1OC`, for which the Potency entry is “inactive”.

In the case of `COc1cc(OC)cc(C(=O)NCC(=O)OCc2csc(-c3ccccc3)n2)c1`, the Potency is 23.1 µM (active).

`Cc1cc(-c2ccnc(-n3ncc(C(=O)NC(C)(C)CO)c3C3CC3)n2)c(C)s1`: the Potency is 23.1 µM (active).

For the compound `COc1ccc(S(=O)(=O)N2CCN(C(C)C(=O)Nc3ccc(C(C)C)cc3)CC2)cc1` (stereo not drawn), the Potency was 14.6 µM (active).

As for `CN1OC[C@@H]2CN(C(=O)C(C)(C)C)[C@H](c3ccc(-n4ccnc4)cc3)C[C@@H]21`, the Potency result was “inactive”.

For `COc1ccccc1CNC(=O)CN1CCC(n2cnc3cc(F)ccc32)CC1`, the Potency result was “inactive”.

For the compound `COC(=O)C1(C)NC(c2ccc(F)cc2)C2C(=O)N(c3ccccc3)C(=O)C21` (stereo not drawn), the Potency result is “inactive”.

With `O=C(O)C1CCCN1c1nc(Cl)ccc1[N+](=O)[O-]` (stereo not drawn), the Potency result is “inactive”.

With `Cc1cc(-c2ccc(C)c(S(=O)(=O)Nc3ccc(S(N)(=O)=O)cc3)c2)on1`, the Potency entry was “inactive”.

Turning to `CCN(CC)CCN(C(=O)c1cccc([N+](=O)[O-])c1)c1nc2ccc(OC)cc2s1`, the Potency entry is “inactive”.

Turning to `Cc1ccc2c(c1)N(CC(=O)NCC1CCCO1)C(=O)CO2` (stereo not drawn), the Potency entry was “inactive”.

Consider `CCNc1ncc2nc(CCc3ccccc3)c(=O)n(-c3ccc(OC)cc3)c2n1`, for which the Potency entry is “inactive”.

For the compound `N#Cc1c(-c2ccc(Cl)cc2)c2c([nH]c1=S)CCCC2`, the Potency entry was “inactive”.

As for `Cc1cc2oc(=O)cc(CN3CCN(S(=O)(=O)c4cccs4)CC3)c2cc1C(C)C`, the Potency was 20.6 µM (active).

`CC(=O)c1ccc(NC(=O)C(C)NCc2ccc(Cl)cc2)cc1` (stereo not drawn): the Potency entry is “inactive”.

`O=C(CN1CCSCC1)N/N=C/c1ccc(F)cc1F`: the Potency result is “inactive”.

Regarding `CC1(C)NC(=O)N(CC(=O)Nc2cc(C(F)(F)F)cc(C(F)(F)F)c2)C1=O`, the Potency entry is “inactive”.

`COc1cc(/C=N/Nc2nn3cnnc3c3ccccc23)cc(OC)c1OC`: the Potency is 16.4 µM (active).

Turning to `Cn1c2ccccc2n2c(=O)c(=O)n(CC(=O)c3ccc(F)cc3)nc12`, the Potency entry is “inactive”.

Turning to `CCCc1cc(=O)[nH]c(SCc2cc(=O)oc3c(C)c(C)ccc23)n1`, the Potency result was “inactive”.

For `O=C(CN1C(=O)C2C3C=CC(C3)C2C1=O)NCC1COc2ccccc2O1` (stereo not drawn), the Potency result was “inactive”.

Turning to `Cc1cc(C)n(-c2ccc(Cl)c(C(=O)O)n2)n1`, the Potency result was “inactive”.

Take `O=C(Nc1ccccc1)c1ccc(NC(=O)c2cccs2)cc1`: the Potency result was “inactive”.

For `COc1ccc(-c2nc3cnc(Oc4ccccc4)nc3n(Cc3cccs3)c2=O)cc1`, the Potency result is “inactive”.

With `COc1ccc(OC)c(-c2c(=O)n(OCc3ccccc3Br)c3ccccc3[n+]2[O-])c1`, the Potency was 23.1 µM (active).

In the case of `Cc1ccc(-c2nnc(SCC(=O)N/N=C/c3cccs3)n2-c2ccc(C)cc2)cc1`, the Potency was 14.6 µM (active).

Regarding `Cc1ccc([N+](=O)[O-])cc1S(=O)(=O)N1CCCN(C)CC1`, the Potency entry is “inactive”.

For the compound `O=C(CNC(=O)c1ccccc1F)c1ccc(Br)cc1`, the Potency result was “inactive”.

As for `O=C(O)CSCC(=O)Nc1cccc(C(F)(F)F)c1`, the Potency entry is “inactive”.

Turning to `Cc1cccc(OC(=O)c2sc3ncn(C)c(=O)c3c2C)c1`, the Potency result is “inactive”.

With `COc1ccccc1C1SCCN1C(=O)c1ccc([N+](=O)[O-])cc1` (stereo not drawn), the Potency entry is “inactive”.

With `CN(C)c1ccc(/C=C/c2c3ccccc3nc3ccccc23)cc1`, the Potency was 12.6 µM (active).

For `C(=Nc1ccc(/C=C/c2ccnc3ccccc23)cc1)c1cc2c3c(c1)CCCN3CCC2`, the Potency is 11.2 µM (active).

With `O=S(=O)(Cc1cc(Sc2ccccc2)nc(-c2ccccc2)n1)c1ccccc1`, the Potency is 23.1 µM (active).

On to `CC1=C(C(=O)N2CCOCC2)CC(CC(=O)NCCCN(C)C)C(=O)N1Cc1ccc(C(C)(C)C)cc1` (stereo not drawn), for which the Potency result was “inactive”.

With `Cc1ccc(S(=O)(=O)N2C3C=CC(C3)C2C(=O)O)cc1` (stereo not drawn), the Potency result is “inactive”.

`Fc1cccc(-n2ncc3c2ncn2nc(-c4ccccc4Cl)nc32)c1`: the Potency entry is “inactive”.

As for `Cc1ccc(S(=O)(=O)c2cc3c(=O)n4cccc(C)c4nc3n(CCc3ccccc3)c2=N)cc1C`, the Potency result is “inactive”.

For the compound `CCc1nc(Nc2ccc3nccnc3c2)c2oc3ccccc3c2n1`, the Potency is 2.31 µM (active).

Consider `O=S(=O)(c1ccc(F)cc1)N1CCN(C(=S)NCc2ccco2)CC1`, for which the Potency entry is “inactive”.

With `CC(C)C(C)(C#N)NC(=O)CSc1nncn1-c1ccccc1` (stereo not drawn), the Potency entry is “inactive”.

For `Cc1c(CN2CCC(n3nccc3NC(=O)CCc3ccccc3)CC2)cnn1C`, the Potency result is “inactive”.

For `Cc1ccccc1-c1nc(N(C)Cc2ccco2)c2ccccc2n1`, the Potency result was “inactive”.

For the origin of these results see PubChem BioAssay AID686978 (National Center for Advancing Translational Sciences (NCATS), 2013).
